Screening results deposited in PubChem BioAssay by National Center for Advancing Translational Sciences (NCATS).
In the library only some 19% were active in any assay of this set; here they are far more common.
ELG1 DNA repair – ELG1-dependent DNA repair inhibition | HEK293T ELG1-luciferase reporter, luminescence, 16 h; DNA damage induced by 5-fluorouridine | Potency, µM (highest dose often 46.1 µM), inactives show at the top dose activity change, negative = inhibition, usual class: inhibitors | actives 2.3% (n = 330,000); note: potency is the fitted concentration of half-maximal effect; nearly all actives have a fitted effect of over 55% in size
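Cells (2,000 per well) received 5-fluorouridine plus test compound or DMSO and were incubated 16 hr at 37 °C, 5% CO2. Luciferase activity was read by luminescence 30 min after ONE-Glo addition; signal suppression marked inhibition of damage-induced ELG1 function.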
TDP1 block – TDP1 (human) enzyme inhibition. AID 485290. recombinant TDP1, AlphaScreen DNA substrate cleavage. Q9NUW8. actives 0.28% (n = 350,000). Potency, µM (top dose mostly 130 µM), for inactives: at the top dose activity change, negative = inhibition, usual class: inhibitors; note: potency is the fitted concentration of half-maximal effect; nearly all actives have a fitted effect of over 40% in size
Target sequence (Q9NUW8 whole entry, looked up): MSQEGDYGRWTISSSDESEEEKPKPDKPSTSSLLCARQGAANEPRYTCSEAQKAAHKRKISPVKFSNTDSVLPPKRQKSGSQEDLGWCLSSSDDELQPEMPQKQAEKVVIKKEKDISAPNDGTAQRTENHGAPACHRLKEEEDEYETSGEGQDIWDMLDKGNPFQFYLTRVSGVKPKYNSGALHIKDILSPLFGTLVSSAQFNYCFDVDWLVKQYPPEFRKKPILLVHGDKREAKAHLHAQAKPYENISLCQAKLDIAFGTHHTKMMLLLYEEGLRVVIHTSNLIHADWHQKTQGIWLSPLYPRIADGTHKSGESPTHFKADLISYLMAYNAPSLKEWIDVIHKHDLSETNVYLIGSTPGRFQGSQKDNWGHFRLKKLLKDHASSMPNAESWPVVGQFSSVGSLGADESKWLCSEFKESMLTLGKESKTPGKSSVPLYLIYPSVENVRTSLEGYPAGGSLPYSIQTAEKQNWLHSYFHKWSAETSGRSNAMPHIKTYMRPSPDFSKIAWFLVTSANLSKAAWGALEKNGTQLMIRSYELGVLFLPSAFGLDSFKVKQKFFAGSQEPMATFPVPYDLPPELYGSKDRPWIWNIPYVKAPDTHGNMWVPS
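Here, a 5' biotin and 3' phosphotyrosine-FITC DNA oligonucleotide reports Tdp1 activity: intact substrate bridges AlphaScreen beads, while cleavage leaves a 3' phosphate and drops signal. All incubations at room temperature.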
DT40 TDP1 no CPT – qHTS for Inhibitors of human tyrosyl-DNA phosphodiesterase 1 (TDP1): qHTS in cells in absence of CPT; Potency, µM (series often up to 46.2 µM), without a hit: at the highest dose activity change, negative = growth inhibition, hits mostly inhibitors; actives 15% (n = 420,000); AID 686978, 2013; DT40 Tdp1-/- hTDP1 cells, no CPT, ATP luminescence, 48 h; note: potency is the fitted concentration of half-maximal effect; nearly all actives have a fitted effect of over 55% in size
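Luminescent ATP content (CellTiter-Glo) served as the growth readout. Knockout chicken DT40 cells expressing human TDP1 were exposed to compounds without camptothecin for a minimum 48 hr at 37 °C.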
Giardia kill – Giardia lamblia killing. Giardia lamblia trophozoite viability. activity change, % at 7.66 µM, hits read low. actives 0.15% (n = 340,000). AID 540267; in the data active = activity change below about -80%; inconclusive = between about -30% and that limit;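 note: parasites exposed to compound for two days anaerobically before the ATP read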
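Compounds were tested on trophozoites seeded at 100 cells/well and held 48 hrs at 37 deg C anaerobically. An ATP-based luminescent kit measured the remaining live cells.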
TDP1 cell CPT – growth inhibition of DT40 Tdp1-/-;hTDP1 cells with camptothecin (screen for TDP1 inhibitors); Potency, µM (highest dose often 46.2 µM), for inactives: at the top dose activity change, negative = growth inhibition, hits mostly inhibitors; actives 12% (n = 420,000); chicken DT40 Tdp1-/-;hTDP1 cells + 20 nM CPT, ATP luminescence, 48 h; note: potency is the fitted concentration of half-maximal effect; nearly all actives have a fitted effect of over 55% in size
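Cell growth measured by CellTiter-Glo luminescence after a minimum 48 h, 37 C compound exposure with 20 nM CPT in Tdp1-knockout DT40 cells stably expressing hTDP1, seeded 400/well; qHTS titration format.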
IL1B secr inh – inhibitors of inflammasome signaling (IL-1 beta secretion); AID 743279; THP-1 LPS/ATP IL-1B secretion, AlphaLISA, 16 h; active compounds read low; activity change, % at 57.5 µM; actives 4.7% (n = 360,000); in the data active = activity change below about -50%; inconclusive = mostly about -30% to -49%
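THP-1 cells pretreated 1 hr with compounds (up to 57.5 uM final), then stimulated with LPS (250 ng/mL final) plus ATP (1.25 mM final); secreted IL-1B measured by AlphaLISA after 16 hr, decreased signal indicating inhibition.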
* marks the source's active call; other numbers are inactive results; ? = inconclusive; . = no result shown; [ ] = remark or other dose. Unless noted, calls come from the whole dose curve; as a rule, active = well fitted curve in the direction sought with a large enough effect; inconclusive = small, poorly fitted or top-dose-only effect, or another doubt; inactive = no such curve, though single readings can be large; an effect the other way counts as inactive or inconclusive. % is set by controls: 0 for no effect and ±100 for the full control effect.

SMILES | ELG1 DNA repair | TDP1 block | DT40 TDP1 no CPT | Giardia kill | TDP1 cell CPT | IL1B secr inh
CN(C)C(=O)c1ccc(S(=O)(=O)NCc2ccc(Cl)cc2)s1 | . | 6% | ? | . | ? | .
C[C@@H](C(=O)NCCF)[C@H]1C[C@]1(C)[C@H](NC(=O)OCc1ccccc1)c1ccccc1 | . | 4% | . | . | . | .
COc1ccc(C)cc1NC(=O)CN1CCCN(S(=O)(=O)c2ccc(Br)cc2)CC1 | 0% | 1% | 9.2µM* | 6 | ? | -30
Cc1ccc2oc(-c3cccc(NC(=O)COc4ccc(Cl)cc4)c3C)nc2c1 | . | . | -19% | . | -21% | .
CCCCn1nnnc1C(c1ccccc1)N1CCN(CCN2CCOCC2)CC1 (centres undefined) | . | . | -14% | . | 2% | 42
CCN(Cc1nc2ccccc2n1C)c1ccccc1 | ? | . | ? | -17 | -27% | 1
CC1(Oc2ccc(Cl)cc2)CCN(Cc2ccc(OC(F)(F)F)cc2)C1 (centres undefined) | . | . | -11% | . | ? | -81*
CCNC(=S)NNC(=O)c1cc(-c2cccc(OCC)c2)nc2ccccc12 | ? | 11% | 10µM* | 4 | 15µM* | -1
COc1cccc(NC(=O)Nc2cc(C)ccc2OC)c1 | 3% | . | ? | -2 | -5% | -7
COc1ccc(NC(=O)Nc2cccnc2)c(OC)c1 | 7% | 5% | -8% | -20 | -11% | 4
O=C1NC(c2cccc3ccccc23)Nc2ccccc21 (centres undefined) | . | . | 0.92µM* | 1 | 0.58µM* | 39
CC(C)=CCCC1(C)C=Cc2c(c(C)cc3c2[nH]c2cc(O)ccc23)O1 (centres undefined) | 15% | . | 16µM* | -7 | ? | -74*
C/C(=N/NC(=O)CN(c1ccccc1)S(=O)(=O)c1ccccc1)c1ccccc1O | 13µM* | . | 9.2µM* | -22 | 18µM* | 49
COc1ccc(CC(=O)NC2CC(=O)N(c3ccc(C)c(C)c3)C2)cc1OC (centres undefined) | . | 3% | -22% | . | -9% | .
COC(=O)c1c(-c2ccc(S(C)(=O)=O)cc2)sc2cc(OC)ccc12 | ? | -2% | 21µM* | 25 | ? | -20
COc1ccc(Cl)cc1NC(=O)CN(C)CC(=O)Nc1ccc(Br)cc1 | -3% | 7% | ? | -2 | ? | -89*
CCCc1nc2ccccc2n2c(-c3ccc(C)cc3)c3c(=O)n(C)c(=O)n(C)c3c12 | . | -5% | 26µM* | . | 23µM* | .
CC(=O)Nc1ccc(NC(=O)CSc2nnc(NC(=O)c3ccc(Br)o3)s2)cc1 | 4% | -2% | -22% | -26 | -18% | 122
CCN(CC)S(=O)(=O)c1cccc(NC(=O)CSc2nc3ccccc3[nH]2)c1 | 23µM* | -5% | 16µM* | -10 | 23µM* | -57*
O=[N+]([O-])c1ccc(/C=C/c2ccc3cccc([N+](=O)[O-])c3n2)cc1 | 10% | 0% | ? | -28 | -24% | -3
C=CCC[C@@H](Cc1ccc(F)cc1)C(=O)OC[C@@H]1CCCN1C(=O)[C@@H](CC=C)CC(=O)N[C@@H](CO)Cc1ccccc1 | -11% | 1% | 16µM* | 15 | 15µM* | ?
Cc1ncc2c(c1CNC(=O)c1ccc3c(c1)OCO3)CCN(C(=O)c1ccoc1)C2 | . | . | -13% | . | 2%[9.04 µM] | .
CC(C)N(C)C1CCN(S(=O)(=O)c2ccc3[nH]c(=O)ccc3c2)CC1 | . | -2% | 18% | . | -12% | .
Cc1ccsc1C(=O)Nc1ccccc1N1CCCC1 | 13% | . | 13µM* | -17 | ? | -1
COc1ccc(CCN2C(=O)N(c3ccc(C)cc3)C(=O)C2CC(=O)Nc2ccc(OC)cc2)cc1 (centres undefined) | . | 6% | ? | . | 21µM* | .
SMILES | ELG1 DNA repair | TDP1 block | DT40 TDP1 no CPT | Giardia kill | TDP1 cell CPT | IL1B secr inh
CCCCSc1ncnc2[nH]ncc12 | 0% | 0% | -16% | -24 | -8% | 0
COc1cc(CCN2C(=O)N[C@@H](c3ccccc3)C(C(C)=O)=C2C)cc(OC)c1OC | . | 2% | . | . | . | .
COc1ccc(NC(=O)c2c(N)cnn2C)cc1 | 22% | . | -10% | 2 | -27% | -8
Cc1[nH]nc(C(F)(F)F)c1N=NN1CCOCC1 | . | . | 3.3µM* | 11 | 2.6µM* | -10
COc1ccc(C(=O)Nc2ccc(NC(=O)c3ccco3)cc2)cc1 | ? | -6% | -16% | 6 | -10% | -6
COc1ncnc2c1ncn2CCCNc1ccc(C)c(C)c1 | . | . | 13µM* | . | ? | -10
COc1ccc(C(=O)NCCc2c[nH]c3ccc(OC)cc23)cc1 | -6% | . | -19% | -14 | 3% | -10
Cc1ccc(-n2c(C)cc(C(=O)COC(=O)C3=NNC(=O)CC3)c2C)cc1 | 17% | 8% | ? | 6 | 16µM* | 5
CC1CCN(Cc2nnnn2-c2cccc([N+](=O)[O-])c2)CC1 | 3% | -1% | ? | 5 | ? | -14
Cc1cccn2c(=O)c3cc(C(=O)N4CCOCC4)n(C)c3nc12 | 18% | 1% | -1% | 6 | 14% | -3
CCOC(=O)N1CCC(NC(=O)c2ccc3c(c2)N(Cc2ccccc2C)C(=O)c2ccccc2S3=O)CC1 (centres undefined) | . | 6% | ? | . | ? | .
CCN(CC)c1c(C)nc2ccc(C(=O)Nc3cc(-c4ccccc4)ccc3OC)cn12 | . | . | 18µM* | . | ? | ?
Cc1cc(C)cc(NC(=O)C2CCCN2S(=O)(=O)c2ccc3nc(-c4ccccc4)[nH]c3c2)c1 (centres undefined) | . | 5% | 15µM* | . | ? | .
O=C1NC[C@H](c2ccccc2)OC(=O)[C@H](Cc2ccc(F)cc2)C/C=C\C[C@@H]1CC(=O)N(CCO)Cc1ccccc1 | ? | 1% | 16µM* | -5 | 21µM* | -21
COc1ccc(C2CC=C(C(C)=O)CN2S(=O)(=O)c2ccc(C)cc2)cc1 (centres undefined) | . | . | 23µM* | . | ? | 12
Cc1csc(C)[n+]1CCC1CCCCC1 | . | . | 13µM* | . | ? | .
